Sampled rows, rich in hits. Any-hit rate of the full collection: about 2.1%.
GRP78 ERSR act: inducers of ER stress response in human glioma cells; U87-MG GRP78 promoter luciferase reporter, 16 h; Potency, µM, usual class: activators; actives 0.02% (n = 420,000); AID 602332; note: series mostly up to about 76 µM; nearly all actives have a fitted effect of over 35% in size
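ERSR induction read as luciferase luminescence (Bright-Glo, 10 min at room temperature) in stably transfected human U87-MG glioma cells exposed to compounds for 16 h, using GRP78 as sensor.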
TDP-43 yeast inh: TDP-43 toxicity inhibition in yeast; actives 1.8% (n = 410,000); Potency, µM (titrated, usually from 46.1 µM), usual class: activators; TDP-43 expressing yeast growth rescue, BacTiter-Glo, 24 h; AID 652104; note: nearly all actives have a fitted effect of over 50% in size
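Growth rescue of TDP-43-toxic yeast measured as ATP luminescence (BacTiter-Glo). Cells grown to mid-log in raffinose, induced in galactose at OD600=0.02, exposed to compound 24 hr at 30 deg C.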
Abeta rescue: restores growth of yeast expressing A-beta42 peptide | yeast expressing A-beta42, growth rescue, OD600, 48 h; response scale: 0% DMSO, 100% iron-clioquinol control | Potency, µM (titrated, usually from 46.1 µM), usual class: activators | actives 0.063% (n = 410,000) | AID 1347071; note: nearly all actives have a fitted effect of over 55% in size
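Yeast growth medium received pinned compounds, then yeast cells expressing toxic A-beta were added; plates incubated at 30 C for 48 hr. Growth read as absorbance at 600 nm, normalized to DMSO and equimolar FeCl3 plus clioquinol controls.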
Mito fusion yeast: blocks mitochondrial division or promotes mitochondrial fusion; S. cerevisiae fusion-defective mutant growth rescue, CellTiterGlo 48 h; Potency, µM (top dose mostly 46.1 µM), most hits filed as activators; actives 0.23% (n = 320,000); note: nearly all actives have a fitted effect of over 45% in size
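Read-out: ATP-based luminescence (CellTiterGlo, 10 min ambient) reporting growth of fusion-defective ts yeast after 48 hours at 37C on glycerol/ethanol YPEG medium in the presence of compound.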
A-T KAP1 phos: candidate therapy for ataxia-telangiectasia; F2112 A-T fibroblasts, KAP-1 phosphorylation AlphaLISA; neocarzinostatin DNA damage 30 min before lysis; Potency, µM (series often up to 57.5 µM), hits mostly activators; actives 0.19% (n = 320,000); note: nearly all actives have a fitted effect of over 45% in size
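ATM-like activity read as KAP-1 phosphorylation via AlphaLISA donor/acceptor antibody pairs after lysis and 6 hr at 25C. Cells were ATM-null patient fibroblasts (F2112, hTERT), dosed 60 min, then exposed to the DSB inducer NCS for 30 min.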
aSyn rescue: alpha-synuclein toxicity inhibition in yeast. Yeast expressing alpha-synuclein, growth rescue, BacTiter-Glo, 24 h. Potency, µM (titrated, usually from 46.1 µM), hits mostly activators. actives 0.14% (n = 370,000); note: nearly all actives have a fitted effect of over 65% in size
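Rescue of yeast growth: cells expressing toxic alpha-synuclein, induced in galactose at OD600 0.02, incubated with compound 24 h at 30 C. ATP luminescence quantified growth; inhibitors of toxicity appear as activators.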
Numbers stand for hits; n = inactive; u = inconclusive; x = not tested or not shown; [ ] = dose if it differs, or a comment. Calls come from the whole dose curve; as a rule, active = well fitted curve in the direction sought with a large enough effect; inconclusive = small, poorly fitted or top-dose-only effect, or another doubt; inactive = no such curve, though single readings can be large; an effect the other way counts as inactive or inconclusive.

SMILES | GRP78 ERSR act | TDP-43 yeast inh | Abeta rescue | Mito fusion yeast | A-T KAP1 phos | aSyn rescue
O=C(CCCc1cccs1)Nc1nc2c(s1)CCCC2 | n | 13µM | u | n | n | n
O=C1c2ccccc2C(=O)N1CCCCCCc1ccccc1 | n | n | n | n | n | n
Cc1cccc(-c2nnc(SCc3ccccc3)o2)c1 | n | 11µM | n | n | n | n
COc1cccc(NC(=O)c2csc3c2CCCCC3)c1 | n | 12.6µM | n | x | x | x
COc1ccc(N2CCC(CNC(=S)Nc3ccc(C)cc3C)C2)cc1 (configuration not stated) | n | u | 22µM | u | n | n
Cc1cc(Nc2ccc(C(C)C)cc2)n2ncnc2n1 | n | 11µM | n | n | n | n
Cc1ccc(Cl)c2sc(N3CCN(C(=O)c4ccco4)CC3)nc12 | n | n | n | n | n | n
COCc1ccc(CN2CCOc3ccc(C4=Cc5ccccc5C4)cc3C2)o1 | n | x | x | x | x | x
Cn1c2ccccc2c2c(C(=O)N3CCN(c4cccc(C(F)(F)F)c4)CC3)cn(C3CCCCC3)c(=O)c21 | n | n | n | x | x | x
Cc1[nH]c(-c2ccc(F)cc2)cc1C(=O)N1CCN(c2ccccc2)CC1 | n | 18µM | n | n | n | u
CN(Cc1ccccc1)c1nc(-c2cccc([N+](=O)[O-])c2)nc2ccccc12 | n | 14.1µM | n | n | n | n
CCOC(=O)NC(=S)Nc1cccc(NC(=S)NC(=O)OCC)c1 | n | n | n | n | n | n
C=CCNC(=O)/C(C#N)=C/c1cc(Br)ccc1OC | n | 11µM | n | n | n | n
O=C(O)CC/C=C\CC[C@H]1[C@@H](N2CCCCC2)[C@@H](O)C[C@@H]1OCc1ccc(-c2ccccc2)cc1 | n | x | x | x | x | x
O=S(=O)(NCc1ccc2c(c1)OCO2)c1ccc(Cl)s1 | n | 11µM | n | n | n | n
Cc1ccccc1NC(=O)C1C2CCCCC21 (configuration not stated) | n | n | n | n | n | n
CC(C)CNC(=S)N1CCN(c2nc(-c3ccc(Cl)cc3)cs2)CC1 | n | x | u | n | n | n
Cc1ccccc1NC(=O)c1cnn(-c2ccccc2)c1C | n | 13µM | n | n | n | n
COc1ccccc1OC(C)C(=O)N1CCC(c2nc3ccccc3s2)CC1 (configuration not stated) | n | 14µM | n | x | x | x
O=C(Nc1nc(-c2ccc(Br)cc2)ns1)c1ccccc1F | n | n | n | x | x | x
Cc1nc(N2CCCC2)c2c(C(=O)N3CCN(c4cccc(C)c4C)CC3)c(C)oc2n1 | n | u | n | x | x | x
NC(=S)Cc1nc(-c2ccc(Cl)cc2)cs1 | n | u | 6.3µM | n | n | n
Cn1cc(C(=O)c2ccc(Cl)cc2Cl)cc1C=O | n | n | n | n | n | n
Cc1ccc(N(C)C(=O)c2sc3nc4n(c(=O)c3c2C)CCCC4)cc1C | n | 16µM | n | x | x | x
Cc1cccc(NC(=S)NC(=O)C2CC2)c1 | x | x | x | n | n | x
SMILES | GRP78 ERSR act | TDP-43 yeast inh | Abeta rescue | Mito fusion yeast | A-T KAP1 phos | aSyn rescue
Clc1ccccc1COc1ccccc1-c1nnco1 | n | 3.16µM | n | n | n | n
N#Cc1c(-c2ccc3c(c2)OCO3)csc1N | n | 16µM | n | n | n | n
CNc1nc(C)c([N+](=O)[O-])c(Nc2ccc(OC)cc2)n1 | n | 13µM | n | n | n | n
O=C(c1n[nH]c2c1CCCC2)N1CCOc2ccc(C(O)C3CCCCC3)cc2C1 (configuration not stated) | n | x | x | x | x | x
CC(=O)c1cccc(NC(=O)c2cnn(-c3ccccc3)c2C)c1 | n | 14.1µM | u | n | n | n
Cn1cc(/C=C/c2ccnc3ccccc23)c2ccccc21 | n | x | x | x | x | n
CCNc1ncc2nc(C)c(=O)n(C)c2n1 | n | x | x | x | x | x
CCOc1ccc(C(=O)N2CCC(c3ccncc3)CC2)cc1 | n | n[9.22 µM] | n | x | x | x
Cc1ccc2nc(SCC(=O)N3CCOc4ccc(CN5C[C@@H](C)O[C@@H](C)C5)cc4C3)[nH]c2c1 | n | x | x | x | x | x
Cc1ccccc1NC(=S)NC(=O)/C=C/c1ccco1 | n | 10µM | n | n | n | n
O=C(OCC(=O)N1CCCC1=O)c1nc(Cl)c(Cl)c(Cl)c1Cl | n | 25.1µM | n | n | n | n
C[N+](C)(C)CCOP(=O)(O)OP(=O)([O-])OCC1OC(n2ccc(N)nc2=O)[C@H](O)[C@@H]1O (some centres not stated) | n | x | x | x | x | x
CCN(CC)CCCNC(=S)N1CCN(c2nc(-c3ccccc3)cs2)CC1 | n | n[1.82 µM] | n | n | n | n
COc1ccc(NC(C)C(=O)Nc2cccc(S(=O)(=O)N3CCOCC3)c2)cc1OC (configuration not stated) | n | n | n | x | n | n[1.84 µM]
CCCCN(C)C(=O)c1ccc2c(c1)N(Cc1cccc(F)c1)C(=O)c1ccccc1S2 | n | 22.4µM | n | x | x | x
COc1ccc([C@H]2CC(=O)C=C(c3ccc(OC)c(OC)c3)C2)cc1 | n | n | n | n | n | n
C/C=C(\C)C(=O)NCCN1Cc2ccccc2OC(c2ccccc2OC)C1 (configuration not stated) | n | x | x | x | x | x
O=C(NCc1c(O)ccc2ccccc12)c1ccccc1 | n | 20µM | u | n | n | n
CC(C)n1nc(C(=O)NC2CCCCCC2)c2ccccc2c1=O | n | 22.4µM | n | u | n | n
COc1ccc(/C=C/C(=O)N2CCc3c(cnc(C)c3CNC(=O)c3ccsc3)C2)cc1OC | n | x | x | x | x | x
C/C=C(/C)C(=O)Nc1cccc(C2=NOC3(C2)C[C@H](C(N)=O)N(C(=O)c2ccc(Cl)cc2)C3)c1 (some centres not stated) | n | n | n | 14.1µM | n | n
Cc1cccc(CSc2nnc(-c3ccco3)n2C)c1 | n | n | n | n | n | n
CCOc1cc(C2NN=C(c3ccccc3)S2)ccc1OCc1ccccc1Cl (configuration not stated) | n | 10µM | n | n | n | n
CCN(CC)S(=O)(=O)c1ccc(C(=O)Nc2nnc(COC)o2)cc1 | n | n | n | n | n | n
O=C(NCCc1csc(-c2ccc(C(F)(F)F)cc2)n1)c1ccc(F)c(F)c1 | n | 25.1µM | n | x | x | n
C=C1CC2C3C=C(C)C4=CC(=O)CCC4(C)C3CCC2(C)[C@@]1(OC(C)=O)C(C)=O (some centres not stated) | n | x | x | x | x | x

Screens deposited in PubChem by National Center for Advancing Translational Sciences (NCATS).
